A selection: hits, their analogues and other compounds. The true share with any hit is near 1.5%.
a7 integrin act: qHTS for Activators of Integrin-Mediated Alleviation for Muscular Dystrophy; AID 624291, 2012; actives 0.064% (n = 350,000); alpha7betagal myoblasts, beta-gal FDG fluorescence, 48 h; Potency, µM (titrated, usually from 38.3 µM), inactives show at the highest dose activation, usual class: activators;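 note: potency is the fitted concentration of half-maximal effect; 100% = response of the positive control SU9516; nearly all actives have a fitted effect of over 60% in size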
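Alpha7betagal+/- myoblasts (passage 13) were plated 16-24 hr, then exposed to compounds (1:260 dilution of DMSO stock) for 48 hours at 37C. After MPER lysis, β-galactosidase reporter activity was read as FDG fluorescence (ex 480/em 540) after 30 minutes.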
uPA surface inh: qHTS for Inhibitors of Cell Surface uPA Generation; cell surface uPA generation assay, qHTS; Potency, µM (series often up to 38.3 µM), for inactives: top-dose activity change, negative = inhibition, usual class: inhibitors; actives 0.31% (n = 330,000); active = well fitted inhibition curve with a large enough effect; inconclusive = small, poorly fitted or top-dose-only effect; inactive = no such curve, though single readings can be large or run the other way; tested in mouse RAW 264.7 cells; note: potency is the fitted concentration of half-maximal effect; % is set by controls: 0 for no effect and ±100 for the full control effect; nearly all actives have a fitted effect of over 55% in size
ALOX12 inh: Primary qHTS assay for inhibitors of human arachidonate 12S-lipoxygenase (ALOX12): Round 2. Polyunsaturated fatty acid lipoxygenase ALOX12 (Homo sapiens), P18054. purified 12hLO, xylenol orange hydroperoxide absorbance. Potency, µM (titrated, usually from 108 µM), for the others: top-dose activity change, negative = inhibition, usual class: inhibitors. actives 1.1% (n = 580,000). AID 1671190, 2021; note: potency is the fitted concentration of half-maximal effect; % is set by controls: 0 for no effect and ±100 for the full control effect
Target sequence (P18054 whole entry, looked up): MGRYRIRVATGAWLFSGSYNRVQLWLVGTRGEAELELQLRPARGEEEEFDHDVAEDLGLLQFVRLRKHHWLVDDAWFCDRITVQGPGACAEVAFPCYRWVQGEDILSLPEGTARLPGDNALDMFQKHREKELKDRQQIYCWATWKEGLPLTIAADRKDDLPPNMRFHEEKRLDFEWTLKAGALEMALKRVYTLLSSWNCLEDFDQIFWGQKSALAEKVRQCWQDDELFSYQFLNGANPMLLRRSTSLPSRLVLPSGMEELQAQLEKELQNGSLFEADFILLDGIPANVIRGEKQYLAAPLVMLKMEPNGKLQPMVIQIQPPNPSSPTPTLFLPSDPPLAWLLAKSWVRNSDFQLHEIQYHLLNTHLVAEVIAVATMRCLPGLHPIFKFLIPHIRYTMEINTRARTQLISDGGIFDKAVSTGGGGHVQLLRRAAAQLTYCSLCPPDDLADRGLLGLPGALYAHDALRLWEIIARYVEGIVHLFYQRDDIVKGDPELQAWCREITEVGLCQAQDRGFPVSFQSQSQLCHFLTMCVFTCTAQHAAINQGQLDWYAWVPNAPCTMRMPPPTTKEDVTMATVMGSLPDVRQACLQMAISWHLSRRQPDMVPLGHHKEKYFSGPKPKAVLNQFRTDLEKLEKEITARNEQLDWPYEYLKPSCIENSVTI
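Hydroperoxide product was detected by ferrous iron/xylenol orange as the 573 to 405 nm absorbance ratio. Arachidonic acid at 40 uM (final) was turned over for 30 min at room temperature by 150 nM human 12hLO, pH 7.0 Hepes buffer, after 15 min compound preincubation.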
IL2 activator: qHTS of IL-2 Activators; activation, % (series mostly up to about 46 µM); AID 652025, 2013; actives 0.065% (n = 360,000); IL-2 activation reporter assay, cell-based qHTS; stimulated with anti-CD3/CD4/CD28 beads; in transgenic mouse T cells; in the data active = activation above about 50%; inconclusive = mostly about 30% to 49%; note: 0% is about no effect
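First, unstimulated transgenic mouse T cells were exposed to compound for 60 min. Next, anti-CD3/anti-CD4-coated beads with anti-CD28 were added. Finally, after 18 h at 37 degrees C, EGFP and DsRed were imaged.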
Nrf2 ARE act: qHTS of Nrf2 Activators | AREc32 ARE-luciferase reporter (MCF7-derived line), luminescence, 24 h | Potency, µM (titrated, usually from 46.1 µM), for the others: at the highest dose activation, most hits filed as activators | actives 0.31% (n = 410,000); note: potency is the fitted concentration of half-maximal effect; % of control where 0% means no effect; nearly all actives have a fitted effect of over 65% in size
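Each well held 1000 AREc32 cells, which were incubated with compound for 24 hr at 37 deg C after overnight attachment, and ARE reporter activity was quantified by firefly luciferase luminescence.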
* marks the source's active call; other numbers are inactive results; ? = inconclusive; nt = no result given; ! = not active in a repeat; [ ] = another dose, or the depositor's remark. Unless noted, calls come from the whole dose curve; as a rule, active = well fitted curve in the direction sought with a large enough effect; inconclusive = small, poorly fitted or top-dose-only effect, or another doubt; inactive = no such curve, though single readings can be large; an effect the other way counts as inactive or inconclusive.

SMILES | a7 integrin act | uPA surface inh | ALOX12 inh | IL2 activator | Nrf2 ARE act
Cc1ccc(CNCCc2c[nH]c3ccccc23)c(C)c1 | nt | nt | 12.6µM* | nt | nt
CCOc1ccc(CNCCc2c[nH]c3ccccc23)cc1OCC | nt | nt | -27.1% | nt | nt
Cc1nc(-c2ccco2)cc([C@H]2CN3CC[C@H]2C[C@@H]3CNC(=O)C(C)(C)C)n1 | nt | nt | 30.4%[176 µM] | nt | nt
CC1(C)C[C@H]2C=C(C=O)[C@]3(C=O)C[C@]3(C)[C@H]2C1 | -49.1% | 2.24µM* | -17.6% | -0.9 | 9.0%
CC[C@H]1CN2CC[C@H]1C[C@@H]2CNC(=O)c1ccc2c(c1)OCO2 | nt | nt | 52.3%[176 µM] | nt | nt
COc1ccc(N2C(=O)/C(=C/c3ccc(C)o3)C(=O)NC2=S)cc1 | 0.0% | -12.4% | 12.6µM* | -0.7 | 8.3%
CC(C)(C)c1ccc(O)c(N=Cc2c(O)ccc3ccccc23)c1 | ? | -5.4% | 7.94µM* | -3.7 | 4.9%
Cc1cc(/C=C2\C(=O)NC(=O)N(Cc3ccco3)C2=O)c(C)n1-c1ccc(O)cc1 | -3.9% | -1.8% | 35.5µM* | -0.1 | -0.3%
Cc1cc(C(=O)N2[C@H]3CC[C@@H]2c2cnc(-c4ccc(F)cc4)nc2C3)nn1C | nt | nt | -17.7% | nt | nt
COc1cc(NC(=O)OC[C@H]2C[C@@H]3CCN2C[C@@H]3c2cc(-c3ccc(N(C)C)cc3)nc(C)n2)cc(OC)c1 | nt | nt | 44.7µM* | nt | nt
CCOC(=O)C1(c2ccccc2)CCN(CCC(=O)Nc2ccc(OC)cc2)CC1 | -9.6% | nt | -7.8% | 0.0 | -0.1%
c1nc(CN2CCNCC2)cs1 | nt | nt | 4.3% | nt | nt
COc1ccccc1-c1cc([C@H]2CN3CC[C@H]2C[C@@H]3COC(=O)Nc2ccccc2)nc(C)n1 | nt | nt | 3.6% | nt | nt
CCOC(=O)[C@]12Cc3cc(Cl)ccc3[C@H]1N(C1CCCCC1)C(=O)c1cc(OC)ccc12 | nt | nt | 44.7µM* | -1.2 | -3.1%
CC(C)CCN1CCC2(CC1)C(=O)Nc1ccccc12 | nt | nt | 2.1%[12.5 µM] | nt | nt
Cc1nc(-c2ccccc2Br)cc([C@H]2CN3CC[C@H]2C[C@@H]3CNC(=O)Nc2cccc(C#N)c2)n1 | nt | nt | 28.2µM* | nt | nt
COc1cc2c(cc1OCc1ccccc1)N(C(=O)c1cc3ccccc3n1C)CC21CCN(C)CC1 | nt | nt | 31.6µM* | nt | nt
O=C(NC1CCCCC1)OC[C@H]1C[C@@H]2CCN1C[C@@H]2c1cc(C2CCCC2)nc(-c2ccncc2)n1 | nt | nt | 31.6µM* | nt | nt
COc1cc(C2SCC(=O)Nc3[nH]ncc32)ccc1OC(C)C (stereo not drawn) | nt | nt | 10.4% | nt | nt
COc1ccc(-n2c(=O)[nH]c3ccccc3c2=O)c(OC)c1 | -42.8% | 1.0% | -13.9% | -0.9 | -0.3%
COc1ccc(CN(Cc2ccc(OC)cc2)C[C@H]2C[C@@H]3CCN2C[C@@H]3c2cc(C3CCCC3)nn2C)cc1 | nt | nt | 8.5% | nt | nt
C=C[C@H]1CN2CC[C@H]1C[C@@H]2CNS(=O)(=O)c1cccc(F)c1 | nt | nt | 37.3%[176 µM] | nt | nt
O=C(CN1CCN(C(=O)Cc2c[nH]c3ccccc23)CC1)NC1CC1 | nt | nt | -18.1% | nt | nt
CC(C)CCN1CCC2(CC1)CC(c1cccnc1)=NO2 | nt | nt | 80.0%[176 µM] | nt | nt
O=[N+]([O-])c1ccc(Cl)c([N+](=O)[O-])c1 | nt | 1.26µM* | -7.6% | -0.6 | -3.8%
SMILES | a7 integrin act | uPA surface inh | ALOX12 inh | IL2 activator | Nrf2 ARE act
O=C1NC(=O)N(Cc2ccco2)C(=O)/C1=C/C=C/c1ccco1 | -63.9% | -14.0% | 39.8µM* | -0.7 | ?
NC(=O)c1cn(C2OC(CO)C(O)C2O)c2ncnc(N)c12 (stereo not drawn) | ? | -11.8% | 17.8µM*! | -0.6 | -1.9%
CCN(CC)c1ccc(/C=N/c2sc3c(c2C#N)C2CCN3CC2)c(O)c1 | -45.8% | -6.2% | nt | 52.9* | 2.3%
CN(C)c1ccc(/C=C/C=C2/C(=O)NC(=O)N(c3ccccc3)C2=O)cc1 | 3.7% | 4.2% | 167.3% | -7.9 | ?
COCCNC(=O)c1c(NC(=O)c2ccc(Br)o2)n(Cc2ccccc2)c2nc3ccccc3nc12 | -21.9% | -1.0% | 1.0% | 1.8 | -0.4%
O=C(c1cn(Cc2ccccc2F)c2ccccc12)C1CCCCC1 | nt | nt | -26.5% | nt | nt
O=C1NC(=O)N(c2ccccc2)C(=O)/C1=C/C=C/c1ccco1 | -59.0% | 10µM* | ? | -0.4 | ?
Clc1cccc(CNCCc2c[nH]c3ccccc23)c1 | ? | 7.7% | 4.47µM* | 0.0 | 3.6%
O=[N+]([O-])c1ccc(Nc2ccccc2)cc1 | 26.2% | -22.6% | -25.7% | -2.2 | 5.7%
COc1ccc(-c2nc(C(N)=O)c3[nH]c(=O)n(-c4ccccc4OC)c3n2)c(OC)c1 | -15.6% | 11.2µM* | 20.4% | -0.1 | -0.6%
COc1ccc(CNC[C@H]2C[C@@H]3CCN2C[C@@H]3c2cc(-c3ccc(F)cc3)nn2C)cc1 | nt | nt | 86.5%[176 µM] | nt | nt
Clc1ccc(N2CCN(CC3[C@H]4CNC[C@@H]34)CC2)nc1 (stereo partly drawn) | nt | nt | 31.6µM* | nt | nt
C=C(C)C(Cc1c(OC)ccc(C(=O)/C=C/c2ccc(O)cc2)c1O)OO (stereo not drawn) | -35.9% | ? | 20µM* | -0.8 | ?
Cc1ccc(N2C(=O)NC(=O)/C(=C/c3ccc(OC(=O)c4cccs4)cc3)C2=O)cc1 | -1.2% | 1.7% | 44.7µM* | -1.3 | 2.2%
COc1ccc([C@@H]2CN(C(=O)Cc3nonc3C)[C@@H]3C4CCN(CC4)[C@@H]32)cc1 | nt | nt | 2.1% | nt | nt
COC(=O)C(O)(c1ccc(N=Cc2ccccc2O)c(C)c1)C(F)(F)F (stereo not drawn) | 2.8% | -0.3% | 12.4% | -3.7 | -0.2%
CCCNC(=O)OC[C@H]1C[C@@H]2CCN1C[C@@H]2c1cc(-c2ccc3ccccc3c2)nn1C | nt | nt | 4.2%[176 µM] | nt | nt
COc1cc(O)c(C(=O)O)c(-c2cc(O)c(O)cc2C)c1 | -44.7% | -8.7% | 3.16µM* | 0.6 | 17.1%
C[n+]1c2ccccc2nc2ccc(NCCO)cc21 | -13.2% | -6.1% | 6.3% | -0.4 | 0.2%
